Drawing on PubChem BioAssay AID1626 (SRMLSC, 2009), this text covers inhibition for 27 molecules.

Each structure is given as a SMILES string. Hit rate of the full screen: of about 220,000 compounds, about 2,000 (0.91%) were called active. Inconclusive results (about 2%) are left out. Cut-off read from the data, not from the text of the source: inconclusive = inhibition above about 80% without an active follow-up result; inactive = below that; test concentration not stated here. Not all results are given here. Results with a measured potency or affinity are listed apart.

The nature of this assay: M. tuberculosis H37Rv growth inhibitors, H37Rv strain (AID 1626).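 Note: bacteria incubated seven days before Alamar blue readout; 0% = bacteria only wells and 100% = bacteria with antibiotic wells.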 The note with it: active compounds read high, concentration not given here.
`Cc1ccccc1COc1ccc(/C=C(\C#N)C(N)=O)cc1`: the inhibition is 6.69% (inactive). The result for `CCOc1ccc(OCCN(C)Cc2ccccc2)cc1` reads 4.01% (inactive); that for `COc1cc(-c2nc3ccc4ccccc4c3c3c2CCC3)cc(OC)c1OC`, -4.59% (inactive); that for `Cc1cc(-c2cccc([N+](=O)[O-])c2)nc2ccc3ccccc3c12`, -9.17% (inactive). The result for `COc1cc(-c2nc3ccc4ccccc4c3c3c2CCC3)ccc1O` reads 20.8% (inactive). On to `Oc1ccc(-c2nc3ccc4ccccc4c3c3c2CCC3)cc1O`, for which the inhibition was 1.26% (inactive).

Turning to `Cc1ccc(/C=C/C(=O)NCc2ccncc2)cc1`, the inhibition is 7.66% (inactive). The result for `Cn1c(N)c(C(=O)COC(=O)C2CCCC2)c(=O)n(C)c1=O` reads -2.87% (inactive). The result for `Cc1ccc(S(=O)(=O)N(C)C)cc1NC(=S)NNC(=O)C(N)=O` reads 1.54% (inactive); that for `CCCCCCC(=O)N(O)C1CC(=O)N(c2ccc(Cl)cc2)C1=O` (configuration not stated), 7.87% (inactive); that for `CCOCCOC(=O)c1cccc(NC(=O)OCC)c1`, -3.13% (inactive). The result for `C=CCn1c(O)c(N=NC(=O)CNC(=O)/C=C/c2ccco2)c2ccccc21` reads -15.1% (inactive); that for `Cc1cc2ncn(/N=C/c3cc(Br)ccc3O)c2cc1C`, -5.04% (inactive); that for `Cc1cc2ncn(/N=C/c3cccnc3)c2cc1C`, 7.38% (inactive). For `OCc1nc2ccccc2n1/N=C/c1cccs1`, the inhibition was 1.55% (inactive). The result for `O=[N+]([O-])c1ccc(O)c(/C=N/n2c(CO)nc3ccccc32)c1` reads -3.46% (inactive).

For `Cc1ccc(/C=N/n2c(C)nc3ccccc3c2=O)s1`, the inhibition was -1.18% (inactive). The result for `Cc1nc2ccccc2n1/N=C/c1cccnc1` reads -6.36% (inactive); that for `OCCN(CCO)CC(O)COc1ccc(C23CC4CC(CC(C4)C2)C3)cc1` (configuration not stated), 24.6% (inactive). As to `CCC1CCCCN1CCCNC(=O)Cn1nc(-c2ccc(C)cc2)ccc1=O` (configuration not stated), the inhibition was -8.72% (inactive). Turning to `O=C(CSc1nnc(-c2ccco2)n1Cc1ccco1)Nc1ccccc1`, the inhibition was -2.58% (inactive). Take `Cc1cccc(NP(=O)(Oc2ccccc2F)Oc2ccccc2F)c1C`: the inhibition is 1.18% (inactive). Regarding `O=C(NCc1ccccc1)c1ccccc1-c1nc2ccccc2[nH]1`, the inhibition is 4.78% (inactive). On to `CCOC(=O)Cc1c(C)nc2c(-c3ccc(Cl)cc3)c(C)[nH]n2c1=O`, for which the inhibition was 78.8% (inactive).

As for `Cc1ccc(-c2csc(NC(=O)CSc3nc(C)cc(=O)[nH]3)n2)cc1`, the inhibition was 1.91% (inactive). The result for `Clc1ccc(-c2cc(-c3nnc4n3CCCCC4)c3ccccc3n2)cc1` reads 71.9% (inactive). The result for `OC(c1cc(C(F)(F)F)nc2c(Cl)cc(Cl)cc12)C1CCCCN1` (configuration not stated) reads 49.4% (inactive).
